This note sets out measurements from the supplement of paper PMC4840960.

Test [1] has as its system E18 rat cortical neuron-glia co-culture. Nature of the test: fiber score / MBP score (myelination specific beyond OL differentiation) (ratio); higher = more myelination-specific MBP alignment. To be noted: treatment time: 8 days (DIV5-DIV13). The procedure, abridged:
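The measure is the ratio of fiber score to MBP score, where fiber score is continuous MBP fiber length per Olig2+ nucleus and MBP score is thresholded MBP area × intensity per Olig2+ nucleus. Primary E18 rat cortical co-cultures received library compounds at 1 or 5 µM in myelination medium from DIV5 to DIV13, then were fixed in 4 % paraformaldehyde and stained for MBP, Olig2 and DAPI before analysis of four 10X fields per well in duplicate wells.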

Test [2] has the same test system. In words: myelination (MBP fiber length per Olig2+ nucleus), % of 1 µM DAPT response (DMSO = 0) (% of DAPT); higher = more myelination, active = 50 or more. Particulars: treatment time: 8 days (DIV5-DIV13). The procedure, abridged:
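The myelination value was the continuous straight MBP fiber length per Olig2+ nucleus, scaled between 0.1 % DMSO (0) and a 1 µM positive control (100). It was measured in primary E18 rat cortical co-cultures treated with library compounds at 1 or 5 µM in myelination medium from DIV5 through DIV13. Cells were fixed in 4 % paraformaldehyde and stained for MBP, Olig2 and DAPI, and four 10X fields per well were imaged in duplicate wells.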

Consider `C[C@]12C[C@H](O)[C@H]3[C@@H](CCC4=CC(=O)CC[C@@]43C)[C@@H]1CC[C@@H]2C(=O)CO` [Corticosterone], for which the results for the “fiber score / MBP score” value in test [1] (1 µM) and in test [1] (5 µM) were 0.706 and 0.702, respectively. Further, the myelination in test [2] (1 µM) was -7.15 (inactive); in test [2] (5 µM) it was -4.49 (inactive).
For `O=C(O)CCCc1ccccc1` [4-Phenylbutyric acid], in that order: 1.07, 0.747, 10.1 (inactive) and -8.79 (inactive).
Turning to `C[C@](N)(Cc1ccc(O)c(O)c1)C(=O)O` [Methyldopa], the results for the “fiber score / MBP score” value in test [1] (1 µM) and in test [1] (5 µM) were 1.28 and 0.884, respectively. Besides, the myelination in test [2] (1 µM) was 22.3 (inactive); in test [2] (5 µM), -8.85 (inactive).
For `CN(C)[C@@H]1C(O)=C(C(N)=O)C(=O)[C@@]2(O)C(O)=C3C(=O)c4c(O)cccc4C[C@H]3C[C@@H]12` [Sancycline], in that order: 0.961, 0.714, -12.5 (inactive) and -15 (inactive).
For `COc1ccc(-c2cc(=O)c3c(OC)c(OC)c(OC)c(OC)c3o2)cc1OC` [Nobiletin], in that order: 1.28, 1.16, -36.3 (inactive) and -46.5 (inactive).
For `C[C@@H](O)[C@H]1C(=O)N2C(C(=O)O)=C(S[C@@H]3CN[C@H](C(=O)N(C)C)C3)[C@H](C)[C@H]12` [Meropenem], in that order: 0.99, 0.804, 2.11 (inactive) and -19.5 (inactive).
`CCC(=O)O[C@@H]1CC(=O)O[C@H](C)C/C=C/C=C/[C@H](O)[C@H](C)C[C@H](CC=O)[C@H](O[C@@H]2O[C@H](C)[C@@H](O[C@H]3C[C@@](C)(O)[C@@H](OC(=O)CC)[C@H](C)O3)[C@H](N(C)C)[C@H]2O)[C@H]1OC` [Midecamycin]: the “fiber score / MBP score” value in test [1] (1 µM) stood at 0.757; in test [1] (5 µM), 1.13. Also, the myelination in test [2] (1 µM) was -9.01 (inactive); in test [2] (5 µM), 1.11 (inactive).
For `CC1=C(CC(=O)O)c2cc(F)ccc2/C1=C\c1ccc([S+](C)[O-])cc1` (centres undefined) [Sulindac], the “fiber score / MBP score” value turned out to be 0.97 in test [1] (1 µM) and 0.594 in test [1] (5 µM). For the same compound, the myelination in test [2] (1 µM) is -5.43 (inactive); in test [2] (5 µM), -16.6 (inactive).
Turning to `CC1=C(C/C=C(\C)CCC[C@H](C)CCC[C@H](C)CCCC(C)C)C(=O)c2ccccc2C1=O` [Phylloquinone], the “fiber score / MBP score” value was 0.894 in test [1] (1 µM) and 0.723 in test [1] (5 µM). In addition, the myelination was -4.4 (inactive) in test [2] (1 µM) and -10.2 (inactive) in test [2] (5 µM).
As to `Nc1nc(=O)c2nc(CNc3ccc(C(=O)N[C@@H](CCC(=O)O)C(=O)O)cc3)cnc2[nH]1` [Folic acid], the “fiber score / MBP score” value in test [1] (1 µM) turned out to be 0.994; in test [1] (5 µM), 0.627. Also, the results for the myelination in test [2] (1 µM) and in test [2] (5 µM) were -5.35 (inactive) and -17.3 (inactive), respectively.
For `CCc1oc2ccccc2c1C(=O)c1cc(Br)c(O)c(Br)c1` [Benzbromarone], the “fiber score / MBP score” value in test [1] (1 µM) is 0.764; in test [1] (5 µM), 0.919. The figures for the myelination in test [2] (1 µM) and in test [2] (5 µM) were -8.31 (inactive) and -9.52 (inactive), respectively.
For `Cn1c(NCCN(CCO)CCCc2ccc([N+](=O)[O-])cc2)cc(=O)n(C)c1=O` [Nifekalant], in that order: 0.616, 0.616, -9.01 (inactive) and -19.6 (inactive).
The like results for `Cc1sc(N)c(C(=O)c2cccc(C(F)(F)F)c2)c1C` were, in that order, 0.681, 0.698, -18.7 (inactive) and -12 (inactive).
For `CC(COc1ccccc1)N(CCCl)Cc1ccccc1` (centres undefined) [Phenoxybenzamine], in that order: 0.774, 0.918, -14.4 (inactive) and 0.385 (inactive).
Regarding `CN(C)c1nc(N(C)C)nc(N(C)C)n1` [Altretamine], the “fiber score / MBP score” value in test [1] (1 µM) stood at 0.923; in test [1] (5 µM), 0.901. Moreover, the myelination in test [2] (1 µM) is -3.29 (inactive); in test [2] (5 µM), -4.16 (inactive).
In the case of `O=C1CN(/N=C/c2ccc([N+](=O)[O-])o2)C(=O)N1` [Nitrofurantoin], the “fiber score / MBP score” value worked out at 0.819 in test [1] (1 µM) and 1.79 in test [1] (5 µM). In addition, the myelination in test [2] (1 µM) is -1.03 (inactive); in test [2] (5 µM), 44 (inactive).
For the compound `Cc1ccc(Cl)c(Nc2ccccc2C(=O)O)c1Cl` [Meclofenamic acid], the “fiber score / MBP score” value in test [1] (1 µM) was 0.788; in test [1] (5 µM), 0.864. Further, the myelination in test [2] (1 µM) is -26 (inactive); in test [2] (5 µM) it was -2.96 (inactive).
Turning to `C#C[C@]1(O)CC[C@H]2[C@@H]3CCC4=CC(=O)CC[C@@H]4[C@H]3CC[C@@]21C` [Norethindrone], the “fiber score / MBP score” value in test [1] (1 µM) came out at 0.894; in test [1] (5 µM) it was 0.877. In addition, the myelination is -8.89 (inactive) in test [2] (1 µM) and -10.7 (inactive) in test [2] (5 µM).
The like results for `CCCCN1CCCC1CNC(=O)c1cc(C#N)c2ccccc2c1OC` (centres undefined) [Nafadotride] were, in that order, 0.516, 0.414, -15 (inactive) and -20.4 (inactive).
The like results for `CC1=Nc2ccc(Cl)cc2S(=O)(=O)N1` [Diazoxide] were, in that order, 1.25, 0.573, 5.81 (inactive) and -18.4 (inactive).
In the case of `Nc1nc(Cl)nc2c1ncn2[C@@H]1O[C@H](CO)[C@@H](O)[C@H]1O` [2-Chloroadenosine], the “fiber score / MBP score” value in test [1] (1 µM) amounted to 0.752; in test [1] (5 µM), 0.764. The myelination is -12.4 (inactive) in test [2] (1 µM) and -10.5 (inactive) in test [2] (5 µM).
The like results for `O=C(NCCO[N+](=O)[O-])c1cccnc1` [Nicorandil] were, in that order, 0.852, 1.17, -8.12 (inactive) and -1.77 (inactive).
For `CC(C[N+](C)(C)C)OC(N)=O` (centres undefined) [Bethanechol], the “fiber score / MBP score” value in test [1] (1 µM) came to 0.372; in test [1] (5 µM) it was 0.379. Besides, the results for the myelination in test [2] (1 µM) and in test [2] (5 µM) were -14.3 (inactive) and -14.6 (inactive), respectively.
For `CCCCC[C@H](O)/C=C/[C@H]1[C@H](O)CC(=O)[C@@H]1CCCCCCC(=O)O` [Alprostadil], in that order: 1.12, 0.695, -1.94 (inactive) and -7.47 (inactive).
Turning to `Cc1onc(-c2ccccc2)c1-c1ccc(S(N)(=O)=O)cc1` [Valdecoxib], the “fiber score / MBP score” value is 0.873 in test [1] (1 µM) and 0.733 in test [1] (5 µM). Further, the values for the myelination in test [2] (1 µM) and in test [2] (5 µM) were -12.1 (inactive) and -45.9 (inactive), respectively.
The like results for `CC(=O)Oc1ccccc1C(=O)Nc1ncc([N+](=O)[O-])s1` [Nitazoxanide] were, in that order, 1.18, 1.61, 4.89 (inactive) and 91.6 (active).
